# Laboratory results taken from PubChem BioAssay AID1492 (National Center for Advancing Translational Sciences (NCATS), 2009).
# Inconclusive results are not listed. Active and inactive are the calls of the source. Calls follow the shape of the dose curve; as a rule, active = well fitted inhibition curve with a large enough effect; inconclusive = small, poorly fitted or top-dose-only effect; inactive = flat fitted curve, though single readings scatter.
# Molecular target: Muscarinic acetylcholine receptor M1 (Rattus norvegicus) (UniProt P08482)
# Assay: Counterscreen Concentration-Response Assay for Antagonists of the Neuropeptide S Receptor: Muscarinic Receptor Calcium Signal Transduction.
# Conditions: CHO-M1 cells, carbachol-induced calcium fluorescence, FDSS; series mostly up to 20.2 µM
# Text: NIH Chemical Genomics Center [NCGC] NIH Molecular Libraries Probe Production centers Network [MLPCN] MLPCN Grant: X01-DA026210-01 Assay Submitter (PI): Heilig, Markus Alexander NCGC Assay Overview: Neuropeptide S receptor (NPSR), previously known as GPR154, is a recently de-orphanized G protein coupled receptor. Its endogenous ligand is the 20 amino acids peptide Neuropeptide S (NPS). […] NPS and its receptor are found in various tissues. Specifically they are highly expressed in brain areas that have been implicated in modulation of arousal, stress and anxiety. […] This change in intracellular calcium can be detected using a calcium indicator dye on a calcium imaging plate reader system (FDSS). […]
# NCGC Assay Protocol Summary: A Chinese hamster ovary (CHO) cell line stably expressing muscarinic acetylcholine M1 receptor (CHO-M1) was obtained from ATCC and maintained in F-12 Kaighn's media (Invitrogen, Carlsbad, CA, 21127) supplemented with 10 % FBS, 100 units/ml penicillin, 100 ug/ml streptomycin and 250 ug/ml geneticin at 37C, 5% CO2 in a humidified atmosphere. […] The assay was performed on a FDSS-7000 kinetic plate reader in 1536-well format. The maximums of kinetic fluorescence responses were converted into text files using the instrument's software data export utility. […] AC50 values were determined from concentration-response data modeled with the standard Hill equation. […]
structure (smiles),measurement,value
O=c1[nH]c(=O)n(CCC2=CCCCC2)c(O)c1C=NC1CCN(Cc2ccccc2)CC1,outcome,inactive
